Measurements reported in publication PMC4336329 (PLoS ONE, 2015).
About 14,000 (4.5%) of roughly 310,000 compounds showed an effect of 50% or more. The effect is printed as a negative number. This excerpt belongs to a sample that is enriched for strong results.

biological target: human ether-à-go-go-related gene (hERG) potassium channel (human, UniProt Q12809); assay: primary screen, population patch clamp on CHO cells stably expressing hERG; higher = less effect of the substance
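Further: peak tail current of the secondary pulse compared with the same well before compound.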

Chain of human ether-à-go-go-related gene (hERG) potassium channel (Q12809 whole entry, looked up): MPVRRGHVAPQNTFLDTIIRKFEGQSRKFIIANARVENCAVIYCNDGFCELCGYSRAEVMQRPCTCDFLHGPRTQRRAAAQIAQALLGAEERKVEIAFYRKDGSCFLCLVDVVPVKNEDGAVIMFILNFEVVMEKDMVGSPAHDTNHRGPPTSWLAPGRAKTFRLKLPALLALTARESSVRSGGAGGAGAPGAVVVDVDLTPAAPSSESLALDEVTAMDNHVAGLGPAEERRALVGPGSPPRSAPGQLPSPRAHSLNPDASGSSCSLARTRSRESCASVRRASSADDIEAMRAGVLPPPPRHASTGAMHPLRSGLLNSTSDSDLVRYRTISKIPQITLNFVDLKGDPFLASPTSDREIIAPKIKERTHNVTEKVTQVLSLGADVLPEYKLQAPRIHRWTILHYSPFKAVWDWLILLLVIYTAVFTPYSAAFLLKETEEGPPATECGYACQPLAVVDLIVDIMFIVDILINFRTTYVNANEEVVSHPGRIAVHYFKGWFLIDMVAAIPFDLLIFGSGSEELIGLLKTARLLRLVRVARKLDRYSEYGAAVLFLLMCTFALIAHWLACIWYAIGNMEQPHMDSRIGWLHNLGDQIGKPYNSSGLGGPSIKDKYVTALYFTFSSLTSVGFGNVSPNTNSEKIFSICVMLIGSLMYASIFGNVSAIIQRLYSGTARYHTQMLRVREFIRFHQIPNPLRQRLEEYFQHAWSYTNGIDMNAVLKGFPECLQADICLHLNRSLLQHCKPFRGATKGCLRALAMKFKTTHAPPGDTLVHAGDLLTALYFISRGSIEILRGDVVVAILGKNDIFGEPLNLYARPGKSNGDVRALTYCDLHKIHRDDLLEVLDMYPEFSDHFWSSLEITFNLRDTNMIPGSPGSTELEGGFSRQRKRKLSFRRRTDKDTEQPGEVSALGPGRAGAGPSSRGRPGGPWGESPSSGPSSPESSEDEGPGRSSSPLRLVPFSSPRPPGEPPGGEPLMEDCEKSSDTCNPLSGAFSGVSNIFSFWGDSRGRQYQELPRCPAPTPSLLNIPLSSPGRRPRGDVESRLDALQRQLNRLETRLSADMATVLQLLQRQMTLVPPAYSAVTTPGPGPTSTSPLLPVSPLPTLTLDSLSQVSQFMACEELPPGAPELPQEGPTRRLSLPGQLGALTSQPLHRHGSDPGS

| Compound | hERG current change (%, negative = inhibition) at 10uM [%] |
| --- | --- |
| O=C(c1cc([N+](=O)[O-])cc([N+](=O)[O-])c1)N(Cc1nnc(-c2ccccc2Cl)o1)C1CC1 | -36.8 |
| O=C(NCCC(=O)N1CCN(c2cccc(Cl)c2)CC1)c1ccc(Br)cc1 | -55 |
| O=C(NC1CCCCC1)c1cc(S(=O)(=O)N2CCOCC2)c(Cl)cc1Cl | 13.6 |
| O=S(=O)(Cc1cc(-c2ccccc2)no1)c1ccccc1 | -2.75 |
| Cc1nc2c(-c3ccc(F)cc3)c(C)nn2c(C)c1CCC(=O)N1CCOCC1 | -53.3 |
| Cc1ccc(-n2nnnc2SCC(=O)N2CCN(C(=O)c3ccco3)CC2)c(C)c1 | -76 |
| COCC(C)n1c(C)cc(C(=O)CSc2nnnn2C2CCCC2)c1C (stereo not drawn) | -33.2 |
| CN(C)S(=O)(=O)NCC1CCCN(Cc2ccc(-c3ccccc3)cc2)C1 (stereo not drawn) | -50.8 |
| O=C(COc1ccc2ccccc2c1)N1CCN(C(=O)c2ccc([N+](=O)[O-])cc2)CC1 | -76.5 |
| CCCCC(=O)OCC(=O)Nc1ccc(OC(F)F)cc1 | -21.2 |
| CCOc1ccc(OCCC(=O)OCC(=O)Nc2ccc3c(c2)OCCO3)cc1 | -5.02 |
| CC(=O)C(=Nc1cccc(Cl)c1)NNc1ccccc1C | 8.82 |
| C(=N\C(/N=C/c1ccco1)c1ccco1)/c1ccco1 | -5.1 |
| CSc1ccccc1NC(=O)CN(C)C(C)C(=O)Nc1ccc(C#N)cc1 (stereo not drawn) | -63.1 |
| CCCNc1c(NS(=O)(=O)c2ccc(C)c(C)c2)c(=O)oc2ccccc12 | -30.6 |
| Cl.O=C(O)c1ccc2nc(CO)[nH]c2c1 | 11.2 |
| COc1ccc2c(C)c(CC(=O)N3CCN(C(=O)C4COc5ccccc5O4)CC3)c(=O)oc2c1C (stereo not drawn) | -53.7 |
| COc1cccc2c1OCC(CN1CCN(Cc3ccccc3F)C(CCO)C1)=C2 (stereo not drawn) | -19.3 |
| CCC(=NCc1ccccc1)C1=C(O)C(C(=O)OC)C(C)(C)CC1=O (stereo not drawn) | -17 |

| Compound | hERG current change (%, negative = inhibition) at 10uM [%] |
| --- | --- |
| O=c1c2ccccc2nc(-c2ccc(-c3ccccc3)cc2)n1-c1ccncc1 | -42.9 |
| O=C(COc1ccccc1Cl)NNC(=O)c1ccc(-n2cncn2)c([N+](=O)[O-])c1 | 10.9 |
| Cc1nnsc1C(=O)NNS(=O)(=O)c1ccccc1 | 8.81 |
| Cc1ccc(C(=O)Nc2ccccn2)cc1S(=O)(=O)N1CCOCC1 | -5.72 |
| CC(=O)Nc1cccc(C(=O)OC(C)C(=O)NC(=O)NC2CCCCC2)c1 (stereo not drawn) | 3.89 |
| Cc1ccccc1NC(=O)CN1C(=O)NC(C)(c2ccc3c(c2)OCO3)C1=O (stereo not drawn) | 9.53 |
| COc1ccc(/C=C/C(=O)N2CCC(c3ccccc3)C2)cc1 (stereo not drawn) | -47.4 |
| COc1ccc(CN2CCCC(CO)(Cc3ccc(F)cc3F)C2)cc1 (stereo not drawn) | 6.12 |
| Cn1c(SCC(=O)NCc2ccco2)nnc1-c1cccs1 | 3.45 |
| Cc1ccc(C)c(NC(=O)CCN2CC(C)OC(C)C2)c1 (stereo not drawn) | 1.59 |
| O=C(CCc1nc(-c2ccccc2)no1)NCc1ccccc1CN1CCOCC1 | -10.5 |
| O=C(CCN1CCN(Cc2ccccc2)CC1)Nc1ccccc1Cl | -46.2 |
| N#CC1=C(N)Oc2n[nH]c(-c3cccs3)c2C1C1CCCCC1 (stereo not drawn) | 8.73 |
| CCC(C)(C)C1CCc2c(sc(NC(=O)c3ccoc3C)c2C(N)=O)C1 (stereo not drawn) | 17.8 |
| COc1ccccc1CN(C)C(=O)c1cc(-c2cccs2)nc2ccccc12 | 4.13 |
| COc1cccc(C(=O)N2CCOCC2)c1 | 20.2 |
| COc1ccc(NC(=O)CSc2nnc(-c3cccs3)n2N)c(OC)c1 | 0.565 |
| COc1ccccc1CNC(=O)CN1C(=O)c2ccccc2S1(=O)=O | 12.7 |
| CCN(CC)c1ccc(NC(=O)CN2CCN(c3ccccc3F)CC2)cc1 | -5.61 |

| Compound | hERG current change (%, negative = inhibition) at 10uM [%] |
| --- | --- |
| COc1ccc(NS(=O)(=O)c2ccc(NC(=O)C3CC3)cc2)cc1 | 18.6 |
| Cc1ccc(-n2nc3c(=O)n(CCCC(=O)NCc4ccc(F)cc4)nc(C)c3c2C)cc1 | -76.5 |
| O=C(C1CCCN1S(=O)(=O)c1cccc2cccnc12)N1CCc2ccccc21 (stereo not drawn) | -31.7 |
| CCCCNC(C(=O)Nc1ccc([N+](=O)[O-])cc1Br)c1ccccc1 (stereo not drawn) | 5.72 |
| CCCCCCn1cc(C(=O)O)c(=O)c2cc(F)c(N3CCCCC3)cc21 | 5.7 |
| O=c1[nH]c(O)c(C=NC2CCN(Cc3ccccc3)CC2)c(=O)[nH]1 | -31.6 |
| CCOC(=O)C1CCCN(C(=O)c2sc3nc(-c4ccc(OC)cc4)cn3c2C)C1 (stereo not drawn) | -55.4 |
| COc1cc(C(=O)NCCC(c2ccccc2)c2ccccc2)cc(OC)c1OC | 0.15 |
| CCOC(=O)N1CCN(c2cc(C)c([N+](=O)[O-])cc2F)CC1 | -8.16 |
| COc1cccc(CCNC(=O)CC2C(=O)NCCN2Cc2ccc(C)o2)c1 (stereo not drawn) | 15.7 |
| COC(=O)Cc1ccc(NC(=S)NCc2ccc(OC)cc2)cc1 | -18.2 |
| COC(=O)c1ccc(NC(=O)c2c(C(=O)Nc3ccccc3)sc3nc(C)cc(=O)n23)cc1 | 15.3 |
| Cc1cc(OCc2ccc(C(=O)n3cccn3)o2)ccc1Cl | -0.553 |
| COc1ccc(Nc2nnc(-c3ccccc3)c3ccccc23)cc1C(=O)N1CCCCC1 | -73 |
| CCOC(=O)c1c(NC(C)=O)sc2c(OCC(O)CNC(C)(C)C)c(Br)ccc12 (stereo not drawn) | -11.8 |
| COc1ccc(CNC(=O)CC(C)S(=O)(=O)c2ccc3c(c2)NC(=O)CO3)cc1 (stereo not drawn) | 10.1 |
| O=C(OCC(=O)N1CCN(c2ccccc2)CC1)c1cccc([N+](=O)[O-])c1 | -28.2 |
| CCC(C)(C)NC(=O)C(c1ccc(F)cc1)N(Cc1cccc(OC)c1)C(=O)c1cnccn1 (stereo not drawn) | 9.72 |
| COc1ccccc1NC(=O)CSc1nnc(Cn2nnc(-c3ccccc3)n2)n1-c1ccccc1 | -5.02 |
